L3MBTL1 inh – qHTS Assay for the Inhibitors of L3MBTL1. AID 485360, 2010. 230,000 tested, 0.66% active. Lethal(3)malignant brain tumor-like protein 1 (Homo sapiens), Q9Y468. AlphaScreen L3MBTL1–H3K9me1 peptide binding. Potency, µM (series often up to 57.1 µM), for inactives: at the highest dose activity, negative = inhibition, hits mostly inhibitors; further: on the % scale 0 is the no-effect control and ±100 the full control effect; nearly all actives have a fitted effect of over 60% in size
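L3MBTL1 (50 nM) pre-complexed 30 min with biotinylated H3(1-15)K9me1 peptide (75 nM), then compounds added for 30 min at room temperature; AlphaScreen streptavidin donor/nickel chelate acceptor beads (10 ug/mL final) read after 30 min dark incubation.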
JMJD2A Tudor inh – qHTS Assay for Inhibitors of JMJD2A-Tudor Domain; AlphaScreen JMJD2A-Tudor / H3K4me3 peptide binding; 390,000 tested, 4.4% active; Potency, µM (highest dose often 114 µM), without a hit: top-dose activity change, negative = inhibition, actives largely listed as inhibitors; further: on the % scale 0 is the no-effect control and ±100 the full control effect; nearly all actives have a fitted effect of over 50% in size
Sfp PPTase inh – qHTS Assay for Inhibitors of Bacillus subtilis Sfp phosphopantetheinyl transferase (PPTase); 4'-phosphopantetheinyl transferase ffp (Bacillus subtilis), Q9F4F7; Biochemical Sfp PPTase activity, qHTS; Potency, µM, for inactives: largest response in the series, negative = inhibition, usual class: inhibitors; 310,000 tested, 3.5% active;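 further: the enzyme is Sfp with the accession as filed and its product quenches rhodamine fluorescence; 0% = enzyme reaction without inhibitor and -100% = no enzyme wells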
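With Hepes-Na pH 7.6 buffer containing 10 mM MgCl2, Sfp (15 nM) modified BHQ-2-YbbR (12.5 uM) using rhodamine-CoA (5 uM). Two reads 30 minutes apart at 525/598 nm yielded each well's rate.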
G9a inh – qHTS Assay for Inhibitors of Histone Lysine Methyltransferase G9a | Histone-lysine N-methyltransferase EHMT2 (Homo sapiens), Q96KQ7 | G9a H3K9 monomethylation, AlphaScreen, 2 h | Potency, µM (highest dose often 102 µM), for inactives: at the top dose activity, negative = inhibition, hits mostly inhibitors | 350,000 tested, 8.8% active; further: on the % scale 0 is the no-effect control and ±100 the full control effect; nearly all actives have a fitted effect of over 75% in size
Target sequence (Q96KQ7 913-1193 limits assumed): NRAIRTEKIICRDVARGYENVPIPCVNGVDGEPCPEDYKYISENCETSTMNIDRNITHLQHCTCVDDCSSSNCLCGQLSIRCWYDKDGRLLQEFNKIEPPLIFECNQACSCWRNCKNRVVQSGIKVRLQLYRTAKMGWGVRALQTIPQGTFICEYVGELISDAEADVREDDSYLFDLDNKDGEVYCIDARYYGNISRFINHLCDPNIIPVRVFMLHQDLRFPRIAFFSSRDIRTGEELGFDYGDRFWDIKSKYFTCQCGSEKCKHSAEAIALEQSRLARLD
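Compounds were preincubated with 20 nM G9a for 15 min, after which biotinylated H3K9 peptide (500 nM) and SAM (20 uM) started a 2 h room-temperature reaction. Monomethylated product was quantified by antibody-based AlphaScreen chemiluminescence.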
BAZ2B inh – qHTS Assay for Inhibitors of BAZ2B; Potency, µM (titrated, usually from 114 µM), without a hit: at the top dose activity change, negative = inhibition, most hits filed as inhibitors; AlphaScreen BAZ2B-H3K14Ac peptide displacement; Bromodomain adjacent to zinc finger domain protein 2B (Homo sapiens), Q9UIF8; 360,000 tested, 4.4% active; further: on the % scale 0 is the no-effect control and ±100 the full control effect; nearly all actives have a fitted effect of over 60% in size
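BAZ2B (50 nM) with biotin-H3(5-23)K14Ac peptide (50 nM) in PBS pH 7.4, 0.01% Tween-20, preformed 30 min, then compound 30 min at room temperature; top concentration 110uM. AlphaScreen streptavidin donor/nickel chelate acceptor beads (10 ug/mL final), 20 min dark, signal read.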
HP1b chromo inh – HTS for Inhibitors of HP1-beta Chromodomain Interactions with Methylated Histone Tails; 390,000 tested, 0.56% active; Potency, µM (titrated, usually from 114 µM), for inactives: at the highest dose activity change, negative = inhibition, most hits filed as inhibitors; Chromobox protein homolog 1 (Homo sapiens), P83916; AlphaScreen HP1-beta / biotin-H3K9me3 peptide binding; further: nearly all actives have a fitted effect of over 70% in size
Target sequence (P83916 whole entry, looked up): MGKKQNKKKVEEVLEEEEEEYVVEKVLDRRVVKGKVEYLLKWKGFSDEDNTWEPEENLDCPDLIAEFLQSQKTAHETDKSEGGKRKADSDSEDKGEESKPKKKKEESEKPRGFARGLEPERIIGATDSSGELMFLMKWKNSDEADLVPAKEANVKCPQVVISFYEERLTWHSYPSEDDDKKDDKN
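AlphaScreen: HP1-beta (50 nM) preformed 30 min with biotin-H3(1-18)K9me3 peptide (50 nM) in PBS pH 7.4, 0.01% Tween-20. Compound added for 30 min at RT, then streptavidin donor/nickel chelate acceptor beads (10 ug/mL) for 30 min.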
* = called active by the depositor; ? = inconclusive; nt = not tested or not shown; [ ] = dose if it differs, or a comment. Hits are enriched below; roughly 12% of the tested compounds scored in any of these assays. The call rests on the fitted dose curve; in most records, active means well fitted curve in the direction sought with a large enough effect; inconclusive means small, poorly fitted or top-dose-only effect, or another doubt; inactive means no such curve, though single readings can be large; an effect the other way counts as inactive or inconclusive. Potency means the concentration at half of the fitted maximal effect.

SMILES	L3MBTL1 inh	JMJD2A Tudor inh	Sfp PPTase inh	G9a inh	BAZ2B inh	HP1b chromo inh
Cc1ccc(CN2CCc3nc(Nc4ccc5c(c4)OCCO5)ncc3C2)cc1	nt	45µM*	nt	-24%[12.7 µM]	40µM*	?
CN(C)c1cccc(/C=C(\C#N)c2ccccc2)c1	-2%	-13%	-6%	45µM*	-36%	21%
CCOC(=O)CCc1n[nH]c(=O)[nH]c1=O	nt	9%	3%	8%[12.7 µM]	-2%	35%
Cc1ccc(-c2ccc(CCC(=O)O)n2-c2ccc(C)c(Cl)c2)cc1	nt	?	nt	13µM*	?	-19%
CCOC(=O)CSc1nnc(Cc2ccccc2)n1-c1cccc(Cl)c1	8%	-18%	17%	9%[0.501 µM]	?	54%
O=C1c2cccnc2C(Nc2ccc(Br)cc2)N1Cc1cccs1 (stereo not given)	nt	?	-18%	50µM*	nt	9%
CC(C)NC(=O)c1onc(CSc2ccc(F)c(F)c2)c1C(=O)O	-1%	79µM*	79µM*	51%[0.501 µM]	?	22%
O=C1/C(=C/c2cccnc2)SC(=S)N1CCc1ccccc1	-29%	-28%	-1%	nt	10µM*	12%
CC1(c2ccc3c(c2)OCCCO3)NC(=O)N(CC(=O)NCCc2ccccc2)C1=O (stereo not given)	?	-8%	nt	-5%[2.33 µM]	8%	38%
CN(C)c1ccc(Cl)cc1N	-10%	-5%	4%	25µM*	?	36%
CNc1cccc2c1C(=O)c1ccccc1C2=O	8.9µM*	2.8µM*	11%	8.9µM*	3.2µM*	8.9µM*
CCOc1cc(/C=N/O)ccc1OCc1ccc(F)cc1	6%	28µM*	-4%	-5%[59 µM]	3%	?
COc1ccc(CC(=O)NNC(=S)Nc2ccccc2)cc1Cl	nt	-22%	15%	50µM*	?	10%
O=c1[nH]c(C(F)(F)C(F)(F)C(F)(F)F)no1	nt	-14%	nt	nt	nt	20%
COc1ccc2c(c1)O[C@@H](c1cccc(C(F)(F)F)c1)[C@H](OC(=O)Nc1cc(OC)c(OC)c(OC)c1)C2=O	nt	nt	-1%	nt	nt	nt
CCN(CC)CCOC(c1ccccc1)c1ccc(C)cc1 (stereo not given)	-1%	-8%	-3%	-34%[59 µM]	-9%	13%
FC(F)(F)c1cccc(CN2CCN(c3ncccn3)CC2)c1	nt	-16%	nt	nt	nt	50%
CCN1C(=O)C(CC(=O)Nc2ccc(OC)cc2)N(Cc2ccc3c(c2)OCO3)C1=S (stereo not given)	-7%	-6%	-24%	11%[59 µM]	-38%	8%
COc1ccc(NCN2C(=O)C3C4C=CC(C4)C3C2=O)cc1 (stereo not given)	8%	-6%	8%	-32%	-5%	18%
Nn1cc(-c2ccccc2)nc1SCC(=O)NC1CCS(=O)(=O)C1 (stereo not given)	3%	-14%	4%	-39%[59 µM]	-25%	47%
COc1cc(NC(=O)CCc2c(C)[nH]c(=O)c(C#N)c2C)cc(OC)c1	nt	-4%	16%	6%	0%	28%
O=C(N/N=C/c1ccco1)C1CC1(c1ccccc1)c1ccccc1 (stereo not given)	-7%	-21%	5%	40µM*	?	8%
COC(=O)C(C)Oc1ccc2c(c1)O/C(=C\c1ccco1)C2=O (stereo not given)	nt	50µM*	?	11µM*	?	-9%
CC1Cc2ccccc2N1CC(=O)Nc1ccc(N2CCOCC2)cc1 (stereo not given)	?	?	5%	?	?	-9%
CCN(CC(=O)Nc1ccc(S(=O)(=O)N2CCOCC2)cc1)Cc1ccccc1	3%	-10%	nt	-34%[12.7 µM]	15%	1%
SMILES	L3MBTL1 inh	JMJD2A Tudor inh	Sfp PPTase inh	G9a inh	BAZ2B inh	HP1b chromo inh
Cc1ccc2c(c1)c1c3n2CCN=C3CCC1	4%	-24%	4%	18µM*	nt	11%
Cc1cc(O)c(C(C)C)cc1C1(c2cc(C(C)C)c(O)cc2C)OC(=O)c2ccccc21	4%	-30%	35%	9%[12.7 µM]	?	19%
Cc1cccc(C(=O)NC2CCCCCCC2)c1	nt	-5%	9%	7%	-1%	33%
Cc1ccc(S(=O)(=O)NC2OC(=O)C(Cl)=C2Cl)cc1 (stereo not given)	nt	-9%	-2%	?	79µM*	27%
Cc1cc(C)cc(Oc2coc3cc(OCC(=O)NC4CCCCC4)ccc3c2=O)c1	nt	-22%	nt	17%[59 µM]	-2%	49%
Cc1cccc(CCNCc2c(C(=O)O)c(C)n(-c3ccccc3)c2C)c1	nt	?	-7%	?	-30%	13%
Cc1ccc(-n2nc3cc(C)c(NC(=O)c4ccc(-c5ccccc5)o4)cc3n2)cc1	nt	1%	nt	8%[59 µM]	-1%	24%
O=c1c2ccccc2[nH]c(=S)n1CCCN1CCN(c2ccccc2)CC1	nt	-18%	7%	-22%	-3%	-5%[57 µM]
Cc1ccc(/C=C(\C#N)C(=O)Nc2ccc(Br)cc2)o1	nt	-7%	nt	5%[59 µM]	-2%	43%
CC1CC2=C(NC(=S)NC2c2ccccc2F)/C(=C/c2ccccc2F)C1 (stereo not given)	-16%	?	?	18µM*	?	-8%
O=C(CCCC(=O)N(c1cccc(F)c1)C(C(=O)NC1CCCC1)c1ccc(O)cc1)Nc1ccccn1 (stereo not given)	nt	79µM*	12%	-26%	-16%	3%
Cc1ccc(S(=O)(=O)/N=C/c2c(O)ccc3ccccc23)cc1	-7%	?	1%	4µM*	-9%	-10%
CNc1nc(Cl)c(SC)c(NCc2ccc(F)cc2)n1	nt	7%	15%	3%	2%	36%
Nc1cccc2c3c(oc12)CCCC3	nt	-28%	-18%	40µM*	-27%	21%
COc1cc(C(=O)ON=C2C(C)=CC(=O)C=C2C)cc(OC)c1OC	1%	-12%	0%	32µM*	?	21%
OC(c1ccc(Cl)cc1)c1nccc2ccccc12 (stereo not given)	2%	-27%	1%	40µM*	-38%	21%
CCN(CC)C(=O)CSc1nc(-c2cccs2)cc(-c2cccs2)c1C#N	11%	1%[57.1 µM]	7.9µM*	4µM*	-7%	-30%
COCCNCCOc1ccccc1-c1ccccc1	nt	14µM*	50µM*	10µM*	?	?
CCN(CC)CCSc1nc2ccccc2c(=S)n1-c1ccccc1	nt	50µM*	-7%	?	?	?
O=S(=O)(c1cccc(Cn2nnc(-c3ccccc3)n2)c1)N1CCOCC1	2%	0%	nt	nt	nt	51%
